WT yeast gro inh – growth inhibition of WT yeast, mitochondrial fusion screen. mitochondrial fusion phenotypic screen, WT strain. inhibition, % at 10 µM. 190,000 compounds, 2.1% hits. AID 1362; in the data active means inhibition above about 58%; tested in S. cerevisiae
ROMK primary – modulators of human ROMK potassium channel. 130,000 compounds, 2% hits. AID 1918. P48048. B-score at 10 µM. Tet-inducible ROMK, thallium flux fluorescence; actives lie on both sides;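 active means signal ratio slope over the read window, or its plate-corrected B-score, at least 3 SD from the plate mean, either direction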;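 further: B-score of the F/F0 ratio slope over 7 to 12 s after thallium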
Target sequence (P48048 whole entry, looked up): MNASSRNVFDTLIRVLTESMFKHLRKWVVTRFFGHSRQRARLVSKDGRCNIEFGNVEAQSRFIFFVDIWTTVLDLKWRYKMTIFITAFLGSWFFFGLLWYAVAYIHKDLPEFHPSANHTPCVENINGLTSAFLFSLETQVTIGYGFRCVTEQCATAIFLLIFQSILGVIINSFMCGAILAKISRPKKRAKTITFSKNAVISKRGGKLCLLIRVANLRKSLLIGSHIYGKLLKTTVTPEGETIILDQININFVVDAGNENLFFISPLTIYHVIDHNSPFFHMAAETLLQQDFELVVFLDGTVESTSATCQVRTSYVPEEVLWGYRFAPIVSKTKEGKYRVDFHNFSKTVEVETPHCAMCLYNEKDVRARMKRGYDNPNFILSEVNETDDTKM
KCC2 mod – modulates chloride dependent transport by human KCC2. Q9H2X9. 190,000 compounds, 2.2% hits. B-score of Tl+ flux slope (higher = more flux/activation; lower = inhibition) at 10 µM. KCC2 cells, thallium flux FluoZin-2 fluorescence. AID 1456;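 active means thallium flux slope and its plate-corrected score both differing from the plate sample mean at a set confidence after two filtering rounds, in either direction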;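 further: slope of fluorescence scaled to starting intensity during 10 to 20 s after thallium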
Calpain2 inh – inhibitors of pig calpain II | inhibition, % at 16 µM | AID 1236 | purified calpain II, fluorogenic peptide substrate, 30 min | 220,000 compounds, 0.37% hits;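 active means inhibition above about 50%, limit read from the data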
Lmaj promast – Leishmania major promastigote growth inhibition | AID 1063 | inhibition, % at 10 µM | 200,000 compounds, 9% hits | Leishmania major promastigotes, resazurin fluorescence viability; in the data active means inhibition above about 50%;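 further: promastigotes grown with compound for 44 hours at 28 °C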
The depositor's hits bear a star; i = inactive; x = not tested or not shown. Compounds with a hit are over-represented: about 12% of the library has one in this group of screens.

SMILES	WT yeast gro inh	ROMK primary	KCC2 mod	Calpain2 inh	Lmaj promast
O=C(N/N=C/c1cccs1)c1ccccn1	-8	-0.49	-0.086	-5	-4
COc1cc(OC)cc(C(=O)Nn2c(C)nc3ccccc3c2=O)c1	-7	0.5	-1.1	4	-2
Cc1ccc2nc(Cl)c(/C=N/Nc3ccc(C(=O)O)cc3)cc2c1	x	-0.38	-1.8	50	x
O=S(=O)(NNc1ccc(Cl)nn1)c1ccc(F)cc1	-4	x	0.14	4	91*
O=C(CN1CCC(n2nnc3cc(C(F)(F)F)ccc32)CC1)NNC(=O)c1ccco1	-17	0.75	-0.83	-19	-6
O=C(O)c1ccccc1NC(=S)NC(=O)c1sc2ccccc2c1Cl	3	3.1	-3.3	-45	12
O=C(NC1CCCCC1)N1CCN(C2CCCCC2)CC1	-6	x	0.89	13	68*
CC(=O)Nc1ccc(S(=O)(=O)Nn2cnnc2)cc1	-20	-0.063	x	-24	-8
CCOC(=O)c1c(NC(=O)c2nn(C)cc2[N+](=O)[O-])sc(C)c1C	9	-0.57	0.17	6	-3
CCN(CC)S(=O)(=O)c1ccc(OC)c(NC(=O)c2cccc(C)c2[N+](=O)[O-])c1	-5	-0.3	-1.2	1	5
Cn1c(-c2ccc(F)cc2)cnc1NCc1ccc(C#N)cc1	7	-0.85	x	-11	92*
COc1cccc(C(=O)N2CCN(C3CCC(c4ccccc4)CC3)CC2)c1OC (stereo not drawn)	-20	-1.4	-0.47	-11	100*
CCOc1cccc(OCCOCCN2CCCC2)c1	-7	x	-0.019	-9	-6
Cc1ccc(C)c(C(=O)N(Cc2nc(-c3ccc(Cl)cc3)no2)C(C)C)c1	70*	x	0.11	11	3
CCn1ncc(/C=N\NC(=O)c2cc(-c3ccc(C)cc3C)nc3ccccc23)c1C	16	2.1	-0.49	-69	30
O=C(NNC(=O)c1csc(-c2cccnc2)n1)c1ccccc1	x	-0.9	1.1	6	x
Cc1cc(C)cc(NC(=S)NC2CC3CCCC(C2)N3CC(C)C)c1 (stereo not drawn)	4	-0.9	0.85	-4	37
O=c1cc(NS(=O)(=O)c2ccccc2)nc(SCc2c(Cl)cccc2Cl)[nH]1	-1	0.72	-0.11	21	69*
OC1(c2cccc(C(F)(F)F)c2)CCN(c2ncnc3c2[nH]c2ccc(F)cc23)CC1	-8	x	x	-63	88*
Cc1ccc(C(=O)NC(=S)Nc2ccc3c(c2)OCCO3)c(C)c1	-10	x	13*	30	0
COc1ccccc1OCC(=O)N(Cc1nc(-c2ccc(Cl)cc2)no1)C(C)C	27	x	0.072	-2	4
CCN1CCN(c2cc(C)c3cc(NC(=O)c4cncc(Br)c4)ccc3n2)CC1	1	1.7	x	-3	100*
O=C(c1ccccc1)c1ccc(N2CCNCC2)cc1	-2	x	x	-16	75*
N#C/C=C(/N)N1CCN(c2ccc(Cl)c(Cl)c2)CC1	27	x	x	-62	70*
CCN(CC)CCn1c(SCC(=O)NCc2ccco2)nc2c(sc3ccccc32)c1=O	-15	0.44	x	-25	3
SMILES	WT yeast gro inh	ROMK primary	KCC2 mod	Calpain2 inh	Lmaj promast
CC/C(O)=C1\C(=O)CC(c2ccccc2)CC1=NCCc1c(C)[nH]c2ccc(C)cc12 (stereo not drawn)	18	1.8	0.42	-15	73*
COc1ccc(NC(=O)CSc2nc3ccccc3c(=O)n2CCCN2CCC(C)CC2)c(OC)c1	10	-0.6	-0.039	-4	55*
CC1(C)CC(N2CCN(CCO)CC2)=CC(=S)N1	x	x	-0.69	0	x
COc1ccc(-c2cc(C(F)F)n3ncc(C(=O)Nc4cc(C)on4)c3n2)cc1	-26	-0.078	-0.12	i	5
COCC(C)NCc1ccccc1C (stereo not drawn)	-14	-0.19	1.2	18	-2
CC(C)c1ccccc1OCC(=O)NC1CCCc2ccccc21 (stereo not drawn)	61*	x	-0.49	26	5
O=C(COC(=O)C1CC1)NC(=O)NCc1ccccc1	-3	0.26	0.59	-11	-8
S=C(Nc1ccc(Br)cc1)N1CCN(C2CCCCC2)CC1	19	x	x	40	88*
CCNc1ccc(C(=O)OCC(=O)c2cc(C)n(Cc3ccc4c(c3)OCO4)c2C)cc1[N+](=O)[O-]	-15	-0.52	-0.071	-38	67*

From PubChem
